NSD2 block: inhibitors of human NSD2, primary screen, biochemical, plate reader, single point. inhibition, % at 12.5 µM. AID 624260, 2012. actives 0.07% (n = 44,000). NSD2-SET H3K36me1 DELFIA fluorescence; in the data active = inhibition above about 54%, passing the limit was not always enough;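 note: inhibitors reduce the monomethyl H3K36 fluorescence signal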
Active calls of the source: *. Shown is part of a subset that was picked to be rich in hits.

SMILES | NSD2 block
COc1ccc(CCN2C(=O)C(C)SC2c2cccnc2)cc1 (centres undefined) | 1
COC(=O)CCCCCCC(=O)N/N=C/c1cc(Br)c(O)c(Br)c1 | -1
O=c1c(O[C@@H]2O[C@H](CO)[C@@H](O)[C@H](O)[C@H]2O)c(-c2ccc(O)c(O)c2)oc2cc(O)cc(O)c12 | 27
O=C(c1ccccc1)N1Cc2ccccc2[C@@H]2OC(c3ccc(OCCCO)cc3)=N[C@]2(CCS(=O)(=O)c2ccccc2)C1=O | 0
C=C(C)[C@@H]1CC=C(/C=N/NC(=O)CCCCC(=O)NO)CC1 | 1
Oc1c(C(Nc2ccccn2)c2cccc(OC3CCCC3)c2)ccc2cccnc12 (centres undefined) | -4
O=c1c(O[C@@H]2OC[C@H](O)[C@H](O)[C@H]2O)c(-c2ccc(O)c(O)c2)oc2cc(O)cc(O)c12 | 30
O=C1O[C@@H](c2ccccc2)[C@@H](c2ccccc2)N2[C@@H](c3ccc(O)cc3)[C@]3(C(=O)Nc4ccccc43)[C@@H](C(=O)N3CCN(c4ncccn4)CC3)[C@H]12 | -11
O=C(N/N=C/c1cn(Cc2ccccc2)c2ccccc12)c1ccccc1O | -1
Cc1ccccc1/C=N/NC(=O)CCCCC(=O)NO | -3
Cc1ccc(NC2=CC(=O)c3sc(C)nc3C2=O)cc1 | 74*
C/C(=C\CC(C)(C)CCC(=O)c1ccoc1)C(=O)O | 1
COc1cc(C[C@H]2CO[C@H](c3ccc(O[C@@H]4O[C@H](CO)[C@@H](O)[C@H](O)[C@H]4O)c(OC)c3)[C@H]2CO)ccc1O | 54
COCCOC(=O)N1C(=O)[C@@]2(c3cc(C#CC4=CCCCC4)ccc31)[C@H](C(N)=O)[C@H]1C(=O)O[C@H](c3ccccc3)[C@H](c3ccccc3)N1[C@@H]2c1ccccc1OCCO | -5
COC(=O)CCCCCCC(=O)N/N=C/c1ccccc1[N+](=O)[O-] | 0
OCc1ccc(COc2ccc3ccncc3c2)cc1 | 5
CC1=CC(=O)CC2C1(C)CCC(C)C2(C)CCC(C)CC(=O)O (centres undefined) | 8
O=C(/C=C/c1ccccc1)O[C@@H]1O[C@H](CO)[C@@H](O)[C@H](O)[C@H]1O | 0
O=C(NO)c1cccc(C(=O)N/N=C/c2cc(O)ccc2O)c1 | 12
CN1c2ccccc2Oc2nnc(N3CCN(c4ccccc4)CC3)cc21 | 1
COC(=O)c1cn(CC(=O)Nc2ccon2)nn1 | -3
CC(C)CC1NC(=O)C2CCCN2C1=O (centres undefined) | 9
CN(C)CCOC(=O)COc1ccc(Cl)cc1 | 4
C=C1C2=C(O[C@H](/C(C)=C/C(C)CC(C)CC)[C@@H](O)[C@@H]2O)C(=O)N1OC (some centres undefined) | -4
COC(=O)[C@@H](O)[C@H]1[C@@]2(C)C[C@]3(O)C4[C@@H](O[C@]56CC(=O)O[C@@H](c7ccoc7)[C@@]5(C)CCC([C@]46O)[C@]13C)[C@H]2O (some centres undefined) | 76*
SMILES | NSD2 block
Cc1ccc(F)cc1S(=O)(=O)N[C@@H]1CCN(Cc2ccc(C(F)(F)F)cc2)C1 | 5
CC1=NN(c2cc(Cl)cc(Cl)c2)C(=O)CC1 | 2
O=[N+]([O-])c1ccc(OCc2nc(-c3ccccn3)no2)cc1 | -3
C=CCNC(=O)[C@@H]1[C@H]2C(=O)O[C@H](c3ccccc3)[C@H](c3ccccc3)N2[C@H](c2ccc(OCCO)cc2)[C@@]12C(=O)N(C(=O)OCCOC)c1ccc(C#CCC(C(=O)OC)C(=O)OC)cc12 | -5
CC(C)=CCc1c(O[C@@H]2O[C@H](CO)[C@@H](O)[C@H](O)[C@H]2O)cc(O)c2c1O[C@H](c1ccc(O)cc1)CC2=O | 70*
O=C(N/N=C/c1cn(Cc2ccccc2)c2ccccc12)c1ccccn1 | 11
CCC[C@@H](O)[C@H](O)[C@@H]1CC(OC)=CC(=O)O1 | 4
O=C(CCCCCC(=O)Nc1ccccc1O)N/N=C/[C@H](O)[C@@H](O)[C@H](O)CO | 3
Cc1ccc(S(=O)(=O)N[C@@H](Cc2ccccc2)C(=O)NCCn2cc(-c3ccccc3N)nn2)cc1 | 35
COc1cc(C(=O)OCC2(O)COC(OCC3OC(Oc4c(OC)cc(CO)cc4OC)C(O)C(O)C3O)C2O)cc(OC)c1O (centres undefined) | 20
COc1cc(C[C@@H]2CO[C@@H](c3ccc(O)c(OC)c3)[C@@H]2CO)ccc1O | 68*
COC(=O)c1sc(C(C)(C)C)cc1CS(=O)(=O)c1cc(C)c(Cl)cc1C | 8
CC(C)CC(=O)c1c(O)cc(O)cc1OC1OC(COC(=O)c2cc(O)c(O)c(O)c2)C(O)C(O)C1O (centres undefined) | 52*
C=C1[C@H]2CC[C@@]3(C)[C@H](c4ccoc4)OC(=O)C[C@]13O[C@H]1C[C@H](O)C(C)(C)[C@H](CC(=O)OC)[C@]12C | -1
Cc1nc(-c2c(C(=O)NN)noc2C)cs1 | -2
CC(C)=CCc1cc(O[C@@H]2O[C@H](CO)[C@@H](O)[C@H](O)[C@H]2O)cc(CC=C(C)C)c1C(O)C(=O)O (some centres undefined) | 61*
COC(=O)c1ccc(/C=N/NC(=O)c2ccc(C(=O)NO)cc2)cc1 | 1
CN(C)CCC(C)(O)Cc1ccccc1 (centres undefined) | -5
O=C(NO)c1ccc(C(=O)N/N=C/c2cccc(O)c2O)cc1 | 3
CC/C(=C(/c1ccccc1)c1ccc(OCCN(C)C)cc1)c1ccccc1 | 58*
COc1ccc2[nH]c(=O)[nH]c(=O)c2c1 | 0
Cc1ccc(S(=O)(=O)c2nc(-c3ccccc3)oc2NCCN2CCOCC2)cc1 | 4
O=C(CCc1ccc(O)cc1)c1ccc(O[C@@H]2O[C@H](CO)[C@H](O)[C@H](O)[C@H]2O)cc1O | 15

High-throughput results (PubChem)
